The values that follow come from ChEMBL document CHEMBL3988442, “University of Dundee, Small-Polar-MMV Screening Library” (2021).

For some of these results: Potency and affinity values are given separately.

Holding throughout (design): scale not given: direction of the effect not stated beside the values
The target of test [1] is Protein translocase subunit SecA (Escherichia coli (strain K12)) (UniProt P10408). In words: Assay to Identify E. coli SecA ATPase Inhibitors. Particulars: 30 µM. The test is classed as functional.
The target in test [2] is T1, Ubiquitin-activating enzyme e1, putative (Leishmania donovani (strain BPK282A1)) (UniProt E9BSI1).
T1 sequence (whole entry): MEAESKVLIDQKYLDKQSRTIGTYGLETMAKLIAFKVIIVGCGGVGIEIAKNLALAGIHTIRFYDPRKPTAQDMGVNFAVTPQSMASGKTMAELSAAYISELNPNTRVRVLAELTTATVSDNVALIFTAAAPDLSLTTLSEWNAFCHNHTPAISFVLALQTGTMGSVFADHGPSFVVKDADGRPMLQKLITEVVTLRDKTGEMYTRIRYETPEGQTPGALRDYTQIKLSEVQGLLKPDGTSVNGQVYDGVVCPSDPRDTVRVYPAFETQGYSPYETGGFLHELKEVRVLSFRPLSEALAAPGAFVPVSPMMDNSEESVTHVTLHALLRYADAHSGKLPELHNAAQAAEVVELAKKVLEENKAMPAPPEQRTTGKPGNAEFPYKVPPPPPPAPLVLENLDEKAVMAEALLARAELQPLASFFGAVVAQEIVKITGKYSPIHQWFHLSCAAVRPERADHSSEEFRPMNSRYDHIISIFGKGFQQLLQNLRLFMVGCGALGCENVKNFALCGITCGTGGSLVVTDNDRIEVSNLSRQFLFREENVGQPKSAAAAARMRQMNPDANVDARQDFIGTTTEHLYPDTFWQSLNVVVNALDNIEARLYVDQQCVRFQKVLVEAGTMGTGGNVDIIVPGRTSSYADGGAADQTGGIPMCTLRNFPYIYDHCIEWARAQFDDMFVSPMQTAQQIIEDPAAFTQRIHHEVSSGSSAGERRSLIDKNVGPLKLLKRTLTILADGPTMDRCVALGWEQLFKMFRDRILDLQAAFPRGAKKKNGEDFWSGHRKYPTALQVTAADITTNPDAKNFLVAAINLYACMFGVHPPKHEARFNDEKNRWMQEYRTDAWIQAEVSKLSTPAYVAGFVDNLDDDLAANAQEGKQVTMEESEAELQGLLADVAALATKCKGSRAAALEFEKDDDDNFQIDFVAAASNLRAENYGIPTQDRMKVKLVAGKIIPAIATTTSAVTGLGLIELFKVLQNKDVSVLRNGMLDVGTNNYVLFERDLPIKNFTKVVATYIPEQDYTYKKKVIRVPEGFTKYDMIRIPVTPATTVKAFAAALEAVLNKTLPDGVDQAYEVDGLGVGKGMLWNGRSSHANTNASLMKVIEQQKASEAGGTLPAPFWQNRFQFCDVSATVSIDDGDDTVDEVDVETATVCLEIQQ
The experiment in a line: Leishmania donovani Ubiquitin Activating Enzyme (LdE1). It is filed as functional. Particulars: 30 µM.

Test [3] concerns the target AMP-activated protein kinase, AMPK (Homo sapiens) (UniProt P54646+O43741+P54619+Q9UGJ0+Q9Y478+Q13131+Q9UGI9). The experiment in a line: AMP-dependent Kinase enzyme assay. An in vitro enzyme assay that detects ADP turnover that is directly proportional to AMPK activity. This uses naive AMPK that is activated during the assay with MK-8722. The test is classed as functional. Particulars: 30 µM.

The target of test [4] is Sialic acid-binding Ig-like lectin 9 (Homo sapiens) (UniProt Q9Y336). In words: Hs-Siglec9 ALPHAscreen SOP 20170721. The settings on record: 10 µM.
Another test concerns Trypanosoma cruzi. In words: Trypanosoma cruzi phosphomannomutase and mannose-1-phosphate guanylyltransferase assay. The test is classed as functional. Particulars: 10 µM.
The target of test [5] is T2, Arginase-2, mitochondrial (Homo sapiens) (UniProt P78540).
T2 sequence (whole entry): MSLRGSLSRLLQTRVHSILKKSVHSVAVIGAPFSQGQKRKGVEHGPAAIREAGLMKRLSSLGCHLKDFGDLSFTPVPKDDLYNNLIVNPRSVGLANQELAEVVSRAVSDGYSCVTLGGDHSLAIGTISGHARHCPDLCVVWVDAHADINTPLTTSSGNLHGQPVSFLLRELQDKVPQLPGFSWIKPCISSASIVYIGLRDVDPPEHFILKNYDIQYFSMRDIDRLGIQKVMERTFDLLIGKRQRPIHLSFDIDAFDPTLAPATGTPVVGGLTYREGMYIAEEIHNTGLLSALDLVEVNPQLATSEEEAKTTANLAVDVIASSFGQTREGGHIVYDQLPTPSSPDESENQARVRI
The experiment in a line: in vitro enzyme assay to detect the production of urea directly proportional to the activity of Arginase II. Further: in the data most compounds retested in dose-response had high values. The settings on record: 33.3 µM. The test is classed as functional.

In test [6] the target is T3, Proteasome subunit beta (Trypanosoma cruzi) (UniProt O96673).
T3 sequence (whole entry): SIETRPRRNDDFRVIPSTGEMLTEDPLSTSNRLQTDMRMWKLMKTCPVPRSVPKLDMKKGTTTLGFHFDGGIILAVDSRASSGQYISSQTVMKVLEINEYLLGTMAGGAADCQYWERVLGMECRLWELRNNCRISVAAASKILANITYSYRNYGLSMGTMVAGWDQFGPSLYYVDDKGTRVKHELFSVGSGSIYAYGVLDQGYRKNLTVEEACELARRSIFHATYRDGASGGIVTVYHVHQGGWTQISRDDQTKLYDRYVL
The experiment in a line: Trypanosoma cruzi proteasome chymotrypsin-like activity (TcProtChymo) assay. Further: in the data most compounds retested in dose-response had high values. The test is classed as functional. The settings on record: 9.37 µM.

The species entered for another test is Homo sapiens. The experiment in a line: To identify inhibition of the IFN signalling (Jak-Stat) pathway via expression of an eGFP reporter gene under the control of an IFN-stimulated response element (ISRE) containing MxA promoter. It is filed as functional. The settings on record: 30 µM.
Test [7] has as its target T4, Tyrosyl-tRNA synthetase, putative (Trypanosoma cruzi (strain CL Brener)) (UniProt Q4DSP6).
T4 sequence (whole entry): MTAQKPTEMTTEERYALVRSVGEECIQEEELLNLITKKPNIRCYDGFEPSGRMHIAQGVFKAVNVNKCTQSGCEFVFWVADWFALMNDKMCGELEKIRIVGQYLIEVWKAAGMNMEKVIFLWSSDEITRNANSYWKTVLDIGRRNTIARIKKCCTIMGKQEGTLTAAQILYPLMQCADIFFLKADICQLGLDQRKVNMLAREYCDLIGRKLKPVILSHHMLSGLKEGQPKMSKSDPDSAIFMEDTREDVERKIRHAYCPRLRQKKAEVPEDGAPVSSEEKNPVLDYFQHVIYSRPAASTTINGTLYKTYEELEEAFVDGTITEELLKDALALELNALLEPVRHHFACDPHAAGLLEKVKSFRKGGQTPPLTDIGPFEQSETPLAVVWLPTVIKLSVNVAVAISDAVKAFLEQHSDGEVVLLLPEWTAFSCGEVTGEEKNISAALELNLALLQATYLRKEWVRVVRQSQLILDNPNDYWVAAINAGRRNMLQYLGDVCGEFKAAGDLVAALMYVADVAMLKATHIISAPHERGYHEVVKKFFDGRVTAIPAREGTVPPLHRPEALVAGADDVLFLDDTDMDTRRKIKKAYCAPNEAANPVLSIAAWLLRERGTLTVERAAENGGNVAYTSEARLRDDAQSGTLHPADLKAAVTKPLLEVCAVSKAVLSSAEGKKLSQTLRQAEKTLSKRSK
The experiment in a line: Trypanosoma cruzi tyrosyl tRNA synthetase (TcYRS) _High Tyrosine SOP. Further: in the data most compounds retested in dose-response had high values. The test is classed as functional. Particulars: 30 µM.

The target in test [8] is T4, Tyrosyl-tRNA synthetase, putative (Trypanosoma cruzi (strain CL Brener)). The experiment in a line: Trypanosoma cruzi tyrosyl tRNA synthetase (TcYRS) SOP. The test is classed as functional. The settings on record: 30 µM.
The target in test [9] is Chromo domain-containing protein 1 (Saccharomyces cerevisiae (strain ATCC 204508 / S288c) (Baker's yeast)) (UniProt P32657). In words: ScCHD-1 Enzyme Inhibition Assay. Further: in the data most compounds retested in dose-response had high values. The test is classed as functional. The settings on record: 30 µM.
Sequence of Chromo domain-containing protein 1 (Saccharomyces cerevisiae (strain ATCC 204508 / S288c) (Baker's yeast)) (P32657 whole entry, the tested form may be a part): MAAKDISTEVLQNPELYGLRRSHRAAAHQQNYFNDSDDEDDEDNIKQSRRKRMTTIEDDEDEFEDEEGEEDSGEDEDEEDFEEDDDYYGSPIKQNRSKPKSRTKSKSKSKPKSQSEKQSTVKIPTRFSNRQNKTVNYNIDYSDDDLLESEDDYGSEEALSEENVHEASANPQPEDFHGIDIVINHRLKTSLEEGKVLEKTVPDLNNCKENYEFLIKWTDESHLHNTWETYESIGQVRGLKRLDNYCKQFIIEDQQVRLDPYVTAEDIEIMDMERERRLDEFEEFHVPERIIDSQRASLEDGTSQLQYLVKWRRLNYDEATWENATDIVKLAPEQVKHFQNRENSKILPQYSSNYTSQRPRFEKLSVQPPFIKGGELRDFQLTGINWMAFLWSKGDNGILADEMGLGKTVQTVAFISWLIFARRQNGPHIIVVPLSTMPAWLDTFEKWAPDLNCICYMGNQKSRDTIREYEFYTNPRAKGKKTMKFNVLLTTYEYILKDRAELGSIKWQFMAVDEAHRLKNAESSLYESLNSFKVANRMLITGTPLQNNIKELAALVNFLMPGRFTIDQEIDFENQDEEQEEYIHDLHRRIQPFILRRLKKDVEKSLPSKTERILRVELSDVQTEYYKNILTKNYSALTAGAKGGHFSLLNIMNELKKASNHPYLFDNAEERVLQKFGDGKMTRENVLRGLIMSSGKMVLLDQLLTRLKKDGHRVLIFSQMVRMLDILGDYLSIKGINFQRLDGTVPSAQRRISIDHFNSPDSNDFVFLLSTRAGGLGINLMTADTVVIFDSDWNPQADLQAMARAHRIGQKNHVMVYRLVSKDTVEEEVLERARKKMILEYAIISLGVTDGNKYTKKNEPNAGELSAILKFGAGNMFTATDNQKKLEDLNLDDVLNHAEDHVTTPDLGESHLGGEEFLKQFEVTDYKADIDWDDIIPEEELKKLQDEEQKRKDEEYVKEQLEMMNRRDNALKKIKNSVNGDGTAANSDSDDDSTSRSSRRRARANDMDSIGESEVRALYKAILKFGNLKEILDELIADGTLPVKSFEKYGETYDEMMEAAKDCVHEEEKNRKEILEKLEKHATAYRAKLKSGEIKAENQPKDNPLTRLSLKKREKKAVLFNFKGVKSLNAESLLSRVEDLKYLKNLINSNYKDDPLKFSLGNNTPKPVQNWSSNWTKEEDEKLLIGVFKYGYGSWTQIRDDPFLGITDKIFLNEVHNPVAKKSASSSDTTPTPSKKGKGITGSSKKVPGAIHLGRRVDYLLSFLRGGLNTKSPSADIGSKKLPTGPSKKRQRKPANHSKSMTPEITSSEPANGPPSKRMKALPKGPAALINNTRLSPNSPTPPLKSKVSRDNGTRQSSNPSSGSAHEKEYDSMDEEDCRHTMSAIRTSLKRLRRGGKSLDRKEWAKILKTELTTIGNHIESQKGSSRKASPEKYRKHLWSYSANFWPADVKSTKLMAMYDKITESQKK

Sequence of Sialic acid-binding Ig-like lectin 9 (Homo sapiens) (Q9Y336 whole entry): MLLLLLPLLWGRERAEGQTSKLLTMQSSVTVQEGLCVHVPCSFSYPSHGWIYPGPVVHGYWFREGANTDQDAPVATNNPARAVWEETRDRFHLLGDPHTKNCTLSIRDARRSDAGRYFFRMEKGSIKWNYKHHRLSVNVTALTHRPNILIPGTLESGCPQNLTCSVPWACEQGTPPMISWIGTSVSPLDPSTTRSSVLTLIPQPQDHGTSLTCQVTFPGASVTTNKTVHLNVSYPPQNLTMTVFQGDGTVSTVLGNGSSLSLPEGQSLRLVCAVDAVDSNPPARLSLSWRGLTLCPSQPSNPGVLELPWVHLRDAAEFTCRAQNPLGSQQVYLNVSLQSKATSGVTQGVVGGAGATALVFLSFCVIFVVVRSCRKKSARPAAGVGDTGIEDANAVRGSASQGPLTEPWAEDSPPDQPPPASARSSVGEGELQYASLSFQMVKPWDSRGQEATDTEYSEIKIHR
Sequence of Protein translocase subunit SecA (Escherichia coli (strain K12)) (P10408 whole entry): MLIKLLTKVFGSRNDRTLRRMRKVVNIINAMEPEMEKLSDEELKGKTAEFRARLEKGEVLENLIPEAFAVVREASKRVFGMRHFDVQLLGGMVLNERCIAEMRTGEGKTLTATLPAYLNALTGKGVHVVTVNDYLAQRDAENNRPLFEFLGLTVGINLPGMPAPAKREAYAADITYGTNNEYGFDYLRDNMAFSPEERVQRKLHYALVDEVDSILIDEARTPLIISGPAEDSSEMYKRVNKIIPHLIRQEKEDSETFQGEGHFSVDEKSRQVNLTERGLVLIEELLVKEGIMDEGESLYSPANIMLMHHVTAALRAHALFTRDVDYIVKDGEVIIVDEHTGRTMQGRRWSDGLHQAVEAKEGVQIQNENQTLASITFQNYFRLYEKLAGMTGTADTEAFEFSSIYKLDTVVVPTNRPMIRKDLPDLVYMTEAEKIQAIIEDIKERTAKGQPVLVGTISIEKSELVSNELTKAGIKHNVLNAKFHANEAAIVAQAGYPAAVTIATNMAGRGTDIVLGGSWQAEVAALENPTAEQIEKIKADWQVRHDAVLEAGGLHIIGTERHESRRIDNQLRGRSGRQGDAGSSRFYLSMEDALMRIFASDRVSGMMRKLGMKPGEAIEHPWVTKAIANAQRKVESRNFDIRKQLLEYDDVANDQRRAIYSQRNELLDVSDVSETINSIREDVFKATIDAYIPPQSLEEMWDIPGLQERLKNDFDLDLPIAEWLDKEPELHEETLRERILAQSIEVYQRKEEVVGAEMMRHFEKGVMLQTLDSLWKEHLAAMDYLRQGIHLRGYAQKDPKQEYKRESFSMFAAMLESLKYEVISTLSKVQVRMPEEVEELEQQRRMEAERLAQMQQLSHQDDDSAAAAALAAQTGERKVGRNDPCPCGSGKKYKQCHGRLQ

Consider `CCCc1nc(CN2CCN(Cc3noc(CCC)n3)CC2)no1`, for which the Percent Effect in test [1] is -5.83%; in test [2], 13.9%; in [3], -4.71%; in [4], 0.206%; in the test with Trypanosoma cruzi, -0.718%; in test [5] it was -8.39%. Further, the Percent Effect in test [6] is 10.5%; in the test listed under Homo sapiens it was 7.72%; in [7] it was 11.5%; in test [8] it was 17.7%; in test [9] it was -33.6%.

With `CC(=O)N1CCC(CN2CCN(Cc3nccn3C)C(C)C2)CC1` (stereo unspecified), the Percent Effect in [1] was -0.614%; in [2], 18.9%; in [3], -4.02%; in test [4] it was -8.56%; in the test with Trypanosoma cruzi, -2.14%; in [5], 4.25%. For the same molecule, the Percent Effect was 14.5% in [6]; 17.6% in the test listed under Homo sapiens; 9.9% in test [7]; 15.8% in [8]; -2.18% in [9].

Turning to `CS(=O)(=O)N1Cc2nccn2CC(Cn2ncccc2=O)C1` (stereo unspecified), the Percent Effect was -1.2% in test [1]; 13.3% in test [2]; 3.55% in [3]; 5.03% in [4]; -5.79% in the test with Trypanosoma cruzi; -26% in test [5]. Besides, the Percent Effect was 7.18% in test [6]; 0.368% in the test filed under Homo sapiens; 3.12% in [7]; 12.5% in [8]; -4.85% in [9].

On to `CC(=O)N1CCCN(C(=O)NCCc2cc(Cl)cc(Cl)c2)CC1`, for which the Percent Effect was -3.3% in test [1]; -8.86% in [2]; 10.6% in test [3]; 0.0308% in [4]; -2.77% in the test with Trypanosoma cruzi; 7.1% in [5]. For the same molecule, the Percent Effect in test [6] is 1.54%; in the test filed under Homo sapiens, 13.1%; in test [7] it was 0%; in test [8] it was 2.53%; in [9], -17.6%.

As to `CCN1CCC(NC(=O)CN2CCCCC2Cn2cc(C)cn2)CC1` (stereo unspecified), the Percent Effect in test [1] was 3.6%; in test [2], 21.5%; in test [3], 4.67%; in test [4], -0.101%; in the test with Trypanosoma cruzi it was -4.21%; in test [5] it was -11.4%. For the same molecule, the Percent Effect in test [6] is 15.3%; in the test listed under Homo sapiens it was 14.9%; in test [7], 1.04%; in test [8], -22.8%; in test [9], -23.6%.

On to `O=C(CN1CCCC1Cn1cncn1)NCCOc1cccc(F)c1` (stereo unspecified), for which the Percent Effect is -4.88% in test [1]; 0% in test [2]; -3.72% in test [3]; 14.3% in [4]; -0.84% with Trypanosoma cruzi; -2.52% in test [5]. For the same molecule, the Percent Effect in [6] is -3.47%; in the test listed under Homo sapiens, -2.63%; in [7], 0.493%; in test [8], 1.24%; in test [9], 5.23%.

Turning to `CCOc1cccc2c1OCC(C(=O)NS(=O)(=O)c1ccc(C)s1)=C2`, the Percent Effect in test [1] is -4.93%; in [2], -8.11%; in [3] it was -7.07%; in test [4], 7.91%; with Trypanosoma cruzi it was -1.98%; in test [5] it was 4.01%. In addition, the Percent Effect in [6] is 9.01%; in the test listed under Homo sapiens, 5.57%; in test [7], -9.36%; in test [8], -18.5%; in test [9] it was -1.03%.

Take `N#CCCN(C(=O)CN1CCCC1c1ccsc1)c1ccccc1F` (stereo unspecified): the Percent Effect is -3.56% in [1]; -18.9% in [2]; -2.34% in test [3]; -0.732% in test [4]; -2.51% in the test with Trypanosoma cruzi; -8.69% in test [5]. The Percent Effect in test [6] was -0.718%; in the test filed under Homo sapiens, 16.7%; in test [7], 3.96%; in test [8] it was 1.22%; in [9], 21.4%.

On to `Cc1noc(C(C)C)c1C(=O)NS(=O)(=O)c1ccc2c(c1)OCCCO2`, for which the Percent Effect is -0.953% in test [1]; 2.63% in test [2]; 4.57% in [3]; 1.83% in test [4]; 4.19% in the test on Trypanosoma cruzi; -3.55% in test [5]. Further, the Percent Effect in test [6] was 6.23%; in the test listed under Homo sapiens it was 24.3%; in [7] it was 0%; in [8], 5.2%; in test [9], 15.4%.

In the case of `Cn1c(Cn2ccnc2)nnc1C1CCN(Cc2cccnc2N)CC1`, the Percent Effect was -2.31% in [1]; -9.72% in test [2]; 1.79% in test [3]; -9.15% in test [4]; -2.62% with Trypanosoma cruzi; 3.53% in test [5]. Also, the Percent Effect in test [6] is 9.12%; in the test filed under Homo sapiens, -8.94%; in [7] it was 2.1%; in test [8], 2.56%; in test [9], -3.65%.

Take `Cc1noc(Cl)c1CCC(=O)N1CCC(CC(N)=O)CC1`: the Percent Effect in test [1] is -6.39%; in [2] it was 18.4%; in test [3], -6.93%; in test [4], 6.68%; with Trypanosoma cruzi, 6.63%; in [5], -3.96%. Further, the Percent Effect was 13.6% in [6]; 10.4% in the test filed under Homo sapiens; 4.43% in test [7]; 18.5% in test [8]; -7.5% in test [9].
